# Tg IFNy HTS – T. gondii growth inhibition with IFN-gamma, primary screen, cell-based; 69,000 tested, 3.8% active; Toxoplasma gondii growth in IFN-gamma-treated host cells; active compounds read low; activity change, negative = inhibition, % (test concentration not listed); in the data active = activity change below about -70%, passing the limit was not always enough;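 note: host cells are HeLa cells infected with Toxoplasma gondii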
# Starred values were filed as active, the others as inactive; ! = a repeat was not active. Only a selection was taken, and hits are over-represented in it overall.
SMILES,Tg IFNy HTS
CN(C)c1ccc(C(=C2C=CC(=[N+](C)C)C=C2)c2ccc(N(C)C)cc2)cc1,-81.3*
Cc1onc(-c2c(Cl)cccc2Cl)c1C(=O)OCc1ccc2c(c1)OCO2,-13.4
CCCc1cn(C2CCN(C(=O)CC3CCCCCC3)CC2)nn1,1.8
CN1C[C@@H]2C3(CCN(C(=O)c4ccco4)CC3)CC[C@]2(C(=O)N2CCCC2)C1,5.6
OCCOCc1nnn2c1CN(c1ncccn1)CCC2,71.0
CCn1c(=O)[nH]c2cc(Cl)c(Cl)cc21,-83.8*!
COc1cc2c(Nc3ccc(NC(=O)c4ccccc4)cc3)ncnc2cc1OCCCN1CCOCC1,-76.0*!
Cc1oc(C2CCN(C(=O)Nc3cccc(F)c3C)CC2)nc1C(=O)N1CCCC1,-81.3*
O=C1OC(=O)C2C1[C@@H]1CC[C@H]2O1 (some centres not stated),-76.9*
CN1CCC2(CC1)CN(S(=O)(=O)c1ccc(C#N)cc1)Cc1ccccc12,2.3
CN1CC(=O)N(c2cccc(F)c2)CC12CCN(Cc1cccnc1)C2 (configuration not stated),-8.2
CCN1c2cc(C)ccc2-n2cccc2C12CCN(C(=O)Nc1ccc(C)c(C)c1)CC2,-93.0*
Cc1ccc(OCC(=O)Nc2ccc(-c3nc(-c4ccccc4)co3)cc2)cc1,258.6
Cn1nnc2c1CCN(C(=O)CS(C)(=O)=O)C2COCC1CC1 (configuration not stated),5.2
CS(=O)(=O)N1C[C@H](NC(=O)C2CC2)C2OCCCC21 (some centres not stated),-0.4
c1ccc(-c2ncn(CCc3cccs3)c2CCn2cccn2)cc1,-3.0
COc1cc(Cl)cc(CN2CCC(N)(C(=O)O)C2)c1OC (configuration not stated),9.0
COc1cc(-c2nnc(C3CCCCC3)o2)ccc1OCc1ccccc1,-81.2*
CCc1c(C)sc2c1CCN(Cc1nc(-c3ccc(OC(C)C)cc3)oc1C)C2c1ccccc1 (configuration not stated),-53.4
Clc1ccc(-c2nnc(-c3nc(NCc4ccccc4)c4ccccc4n3)o2)cc1,136.6
Cc1noc(C)c1-n1c(C2CCCN(C)C2)n[nH]c1=O (configuration not stated),-0.7
Cc1ccsc1-c1cc(C(=O)O)cc(S(=O)(=O)N2CCOCC2)c1,-4.9
CN1CCc2[nH]nc(C(=O)N3CCCC(N4CCCC4)C3)c2C1 (configuration not stated),7.1
CN(Cc1cccc(Cn2cccn2)c1)Cc1cc(-c2ccccc2)no1,7.5
COc1ccc(CNc2nc(C)nc(C)c2Oc2ccc(Cl)cc2Cl)cc1,-8.1
SMILES,Tg IFNy HTS
CC(=O)Nc1ncc(-c2cccc(C3CCCN(C(=O)OC(C)(C)C)C3)n2)s1 (configuration not stated),-61.4
O=C(CC1[C@H]2CN(C(=O)c3ccco3)C[C@@H]12)NCc1ccco1 (some centres not stated),0.2
CC(C)NC(=O)Nc1ccc2c(c1)C(=O)N([C@@H](C)CO)C[C@@H](C)[C@@H](CN(C)C(=O)C1CCCCC1)OCCCC[C@H](C)O2,307.3
O=C(Cc1cccc(F)c1)N1CCn2cc(Cn3cncn3)nc2C1,-14.8
O=C(Cn1nc(C(F)(F)F)c2c1CCC2)NCc1cccs1,-11.9
OCCCn1ccnc1-c1ccccc1OCc1ccccc1,-54.6
Cc1cc(C)nc(SCc2ccc(C(=O)Nc3nccs3)cc2)n1,-88.5*
Cn1nc(C2CCN(C(=O)C3CCOCC3)CC2)n(Cc2ccccc2)c1=O,1.2
O=C(c1cn2c(n1)CSCC2)N1CCC(Cc2ccccc2)CC1,-19.7
COc1cc2c(N3CCN(C(=O)Nc4ccc(OC(C)C)cc4)CC3)ncnc2cc1OCCCN1CCCCC1,-17.2
Cn1cnc2c(N3CCOCC3)nc(C3CCN(C(=O)c4cccnc4)CC3)cc21,2.0
Cc1ccc(-c2nnc(-c3ccccc3)n2-c2ccc(C)cc2)cc1,-3.0
O=C(C1=CC2(CCNCC2)c2ccccc21)N1CCCC1,3.4
Cc1ccc(S(=O)(=O)NCCCNC(=O)c2cnccn2)cc1,-54.6
COc1cccc(CNC(=O)c2cc3c(s2)CCN3C(=O)CN(C)C)c1,-6.3
Cc1csc(NC(=O)c2c(O)c3ccccc3[nH]c2=O)n1,54.3
Cc1cc(I)ccc1Nc1c(C(=O)NOCC2CC2)cc(F)c(F)c1F,-81.8*
Cc1ccc(Nc2nc(C(=O)NC(C)C)nc3ccccc23)cc1,-78.8*
COc1ccc(S(=O)(=O)N2CCC3(CC2)Nc2ccc(Cl)cc2-n2cccc23)cc1,-52.1
O=C(Nc1ccccc1Cl)c1nc(Nc2ccccc2)c2ccccc2n1,-43.0
CC1=C(C(=O)NC2CCN(Cc3ccccc3)CC2)C2(CCCCC2)OC1=O,-15.4
CCOC(=O)CSC1=Nc2ccccc2C2=NC(CCC(=O)NCc3ccco3)C(=O)N12 (configuration not stated),27.8
COc1ccc(-c2nc3c(s2)CN(S(=O)(=O)c2ccc(F)cc2)CC3)cc1OC,18.2
CC(C)c1noc(C2CCN(C(=O)C(C)n3ccnc3C(C)C)CC2)n1 (configuration not stated),-0.2
COc1cc(OC)cc(-c2nnc(SCc3nnc(C)o3)o2)c1,22.0
Cc1ccc(CCNC(=O)C2CC(=O)N(C3CC3)C2)cc1C (configuration not stated),-49.8
O=S(=O)(Nc1ccc(F)c(Cl)c1)c1ccccc1Oc1ccc(Cl)cc1Cl,51.3
CC(NCCC(c1ccccc1)c1ccccc1)c1ccccc1 (configuration not stated),-82.3*!

# Assay outcomes from PubChem.
